The supplement of paper PMC9694430

Assays:
Assay in all cases: thermal shift delta Tm vs DMSO control; higher = stronger stabilization (binding)
Conditions in all cases: 12.5 µM; protein concentration 2 µM
[1] = tested on: LOC_OS04G57630-cb004
In short: (§1)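 Purified, E. coli-expressed rice kinase domain constructs were tested by differential scanning fluorimetry in 96-well plates: 19.5 μl of 2 μM kinase in 100 mM potassium phosphate pH 7.5, 150 mM NaCl, 10% glycerol, 5 × SYPRO Orange, plus compound in DMSO. Fluorescence was read from 25°C to 95°C at 0.05°C/s. Melting temperatures came from Boltzmann fits, and the shift is the triplicate mean relative to protein with DMSO alone.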

[2] = tested on: LOC_OS05G07850-cb002
In short: as §1

[3] = tested on: LOC_OS05G16824-cb004
In short: as §1

[4] = tested on: LOC_OS05G28520-cb001
In short: as §1

[5] = tested on: LOC_OS05G30820-cb001
In short: as §1

[6] = tested on: LOC_OS05G43570-cb004
In short: as §1

[7] = tested on: LOC_OS06G16330-cb003
In short: as §1

[8] = tested on: T1, LOC_OS06G22820-cb001
T1 sequence (whole entry): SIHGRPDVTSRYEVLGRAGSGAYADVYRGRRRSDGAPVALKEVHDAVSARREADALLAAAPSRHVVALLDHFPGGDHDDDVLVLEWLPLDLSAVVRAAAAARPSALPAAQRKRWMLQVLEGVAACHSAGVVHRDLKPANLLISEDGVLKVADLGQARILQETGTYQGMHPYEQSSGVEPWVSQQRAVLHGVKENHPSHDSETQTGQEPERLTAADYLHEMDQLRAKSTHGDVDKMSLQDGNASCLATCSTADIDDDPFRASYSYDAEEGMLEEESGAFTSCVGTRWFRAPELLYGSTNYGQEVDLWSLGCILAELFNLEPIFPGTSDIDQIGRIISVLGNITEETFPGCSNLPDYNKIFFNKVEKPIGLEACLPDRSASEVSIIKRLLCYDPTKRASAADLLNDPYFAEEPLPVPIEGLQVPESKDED
In short: as §1

[9] = tested on: LOC_OS07G06570-cb004
In short: as §1

[10] = tested on: LOC_OS07G07230-cb001
In short: as §1

LOC_OS06G16330-cb003, sequence (as listed by the source): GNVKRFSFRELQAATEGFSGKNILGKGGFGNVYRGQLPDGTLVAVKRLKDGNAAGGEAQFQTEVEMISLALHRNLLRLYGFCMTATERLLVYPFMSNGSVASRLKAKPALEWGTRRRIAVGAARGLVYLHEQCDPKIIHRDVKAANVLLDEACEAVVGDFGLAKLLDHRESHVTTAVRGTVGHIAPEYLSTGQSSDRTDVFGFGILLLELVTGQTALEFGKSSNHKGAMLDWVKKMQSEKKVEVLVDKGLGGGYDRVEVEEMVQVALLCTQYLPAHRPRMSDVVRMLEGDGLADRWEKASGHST

Structure (SMILES)	thermal shift delta Tm [1] [°C]	thermal shift delta Tm [2] [°C]	thermal shift delta Tm [3] [°C]	thermal shift delta Tm [4] [°C]	thermal shift delta Tm [5] [°C]	thermal shift delta Tm [6] [°C]	thermal shift delta Tm [7] [°C]	thermal shift delta Tm [8] [°C]	thermal shift delta Tm [9] [°C]	thermal shift delta Tm [10] [°C]
O=C1NC(=O)/C(=C/c2cccc(C(F)(F)F)c2)S1	0.39	1.33	-0.21	0.59	0.46	0.27	0.26	0.44	0.68	0.58
CN1CCN(S(=O)(=O)c2ccc(-c3cnc(N)c(C(=O)Nc4cccnc4)n3)cc2)CC1	0.6	7.93	1.41	0.68	0.46	-0.03	2.59	0.9	1.34	0.52
CO[C@H]1C[C@@H]2CC[C@@H](C)[C@@](O)(O2)C(=O)C(=O)N2CCCC[C@H]2C(=O)O[C@H]([C@H](C)C[C@@H]2CC[C@@H](O)[C@H](OC)C2)CC(=O)[C@H](C)/C=C(\C)[C@@H](O)[C@@H](OC)C(=O)[C@H](C)C[C@H](C)/C=C/C=C/C=C/1C [Rapamycin (Sirolimus)]	-0.27	0.51	-0.52	0.16	0.5	0.84	-0.23	0.98	1.23	0.34
O=C1Nc2ccc(CN3C(=O)CSC3=O)cc2/C1=C/c1cc(CN2CCOCC2)c[nH]1	1.02	6.39	8.47	0.01	0.12	0.23	9.36	1.05	1.86	0.48
FC(F)(F)c1ccc(Nc2nc3ccc(Oc4ccnc(-c5ncc(C(F)(F)F)[nH]5)c4)cc3[nH]2)cc1 [Raf265 derivative]	1.36	0.46	7.37	1.01	0.29	1.6	1.16	0.73	1.65	0.27
O=C1c2c(O)cc(O)cc2OC(c2ccc(O)c(O)c2)C1O (stereo not given) [Taxifolin (Dihydroquercetin)]	0.11	3.32	-0.02	0.61	0.75	-0.08	-0.04	0.59	0.96	0.52
Nc1cccc(S(=O)(=O)N2CCCN(S(=O)(=O)c3ccc4c(c3)OCCO4)CC2)c1	-0.1	0.55	-0.03	0.74	0.46	0.1	-0.91	0.44	1.4	0.56
CO[C@H]1C[C@@H]2CC[C@@H](C)[C@@](O)(O2)C(=O)C(=O)N2CCCC[C@H]2C(=O)O[C@H]([C@H](C)C[C@@H]2CC[C@H](n3cnnn3)[C@H](OC)C2)CC(=O)[C@H](C)/C=C(\C)[C@@H](O)[C@@H](OC)C(=O)[C@H](C)C[C@H](C)/C=C/C=C/C=C/1C [Zotarolimus(ABT-578)]	0.76	0.65	-0.34	0.87	0.57	1.17	-0.09	0.92	1.43	-0.08
CCNC(=O)Nc1ccc(-c2nc(N3CCOC[C@@H]3C)c3c(n2)C(C)(C)S(=O)(=O)C3)cc1	-0.03	1.34	0.19	0.25	0.2	0.77	-0.15	0.67	1.9	0.66
O=C(/C=C/c1ccc(O)c(O)c1)c1ccc(O)cc1O [Butein]	2.45	8.49	4.48	1.45	0.81	1.93	4.87	2.16	1.46	0.82
CCN(CC)CCNC(=O)c1c(C)[nH]c(/C=C2\C(=O)Nc3ccc(-c4csc(-c5ccccc5)n4)cc32)c1C [Amcasertib (BBI503)]	2.36	10.8	12.7	2.76	0.34	0	6.16	0.72	1.73	0.75
O=C(O)c1ccc(-c2c[nH]c3ncc(-c4ccccc4)cc23)cc1C1CCCC1	3.53	6.21	4.46	1.1	0.74	-0.07	10.4	0.29	-3.29	0.05
Cc1ccc(C(=O)Nc2ccc(Oc3cc4cnn(C)c4cc3-c3cn[nH]c3)c(F)c2)c(=O)n1-c1ccc(F)cc1	1.06	12.9	0.64	0.91	0.24	1.08	5.02	1.28	1.37	-0.23
Cc1cc(CN2CCN(c3c(Br)cnc4nc(-c5ccc(N6CCN(C)CC6)cc5)[nH]c34)CC2)no1	1.11	8.75	3.92	1.16	0.38	0.18	5.31	0.11	1.11	1.28
CCN(CC)CCNC(=O)c1c(C)[nH]c(/C=C2\C(=O)Nc3ccc(F)cc32)c1C [Sunitinib]	4.01	8.4	12.1	2.16	0.86	0.55	8.31	0.22	0.72	0.24
CCc1cc(Nc2nccc(-c3c(-c4ccc(OC)c(C(=O)Nc5c(F)cccc5F)c4)nc4ccccn34)n2)c(OC)cc1N1CCC(N2CCN(S(C)(=O)=O)CC2)CC1	-0.18	0.07	-0.08	1.11	0.41	0.31	-0.08	0.94	0.75	0.69
CCS(=O)(=O)N1CCN(c2ccc(Nc3ncc(C(N)=O)c(NC4CC4)n3)cc2)CC1	1.82	9.2	11.7	0.7	3.56	2.04	5.15	0.57	1.36	1.17
CN1CCC(Nc2nc(Nc3ccc(Oc4ccccc4)cc3)c3c(=O)[nH]cc(Br)c3n2)CC1	1.8	7.31	9.77	1.25	1.19	1.11	2.6	0.71	-0.18	-0.18
Nc1nccc(Oc2ccc(NC(=O)c3c[nH]cc(-c4ccc(F)cc4)c3=O)cc2F)c1Cl	1.51	14.9	-0.78	0.3	0.92	1.01	6.76	0.86	0.57	0.36
N#Cc1ccc2[nH]c(O)c(-c3ccc(CN4CCOCC4)cn3)c2c1	0.29	2.86	1.38	0.81	0.35	0.3	-0.35	0.74	1.19	0.07
CC(C)(O)CNc1ncc(-c2ccnc(Nc3ccnc(Cl)c3)n2)c(CC2CC2)n1	0.07	7.44	0.09	0.75	0.41	0.5	4.77	0.62	0.78	0.71
